Test results published in PubChem BioAssay (EPA / NIEHS).
Where “and” joins values, the source holds several entries; their conditions need not be identical. Equal values may be shown once. Results filed as inconclusive are left out. Where a structure was tested more than once in an assay, its records may differ in their call. Calls of active or inactive are those of the source. The calls were made as follows, unless noted: active = hit-call score of the fitted dose curve at least 0.9, where 1 is the maximum; inactive = score below 0.9.

How the values were obtained:
[1] = target: Peroxisome proliferator-activated receptor gamma (Homo sapiens) (UniProt P37231); assay: OT_PPARg_PPARgSRC1_0480: Odyssey Thera (OT) 8-hour Protein-Complementation Assay for Peroxisome Proliferator-activated Receptor Gamma / SRC-1 Co-activator (AID 2283387; active = hit-call score of the fitted dose curve at least 0.9, where 1 is the maximum;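 also: nuclear to cytoplasmic split Venus YFP fluorescence ratio reporting PPARg SRC-1 interaction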)
Chain of Peroxisome proliferator-activated receptor gamma (Homo sapiens) (P37231 whole entry, looked up, the tested form may be a part): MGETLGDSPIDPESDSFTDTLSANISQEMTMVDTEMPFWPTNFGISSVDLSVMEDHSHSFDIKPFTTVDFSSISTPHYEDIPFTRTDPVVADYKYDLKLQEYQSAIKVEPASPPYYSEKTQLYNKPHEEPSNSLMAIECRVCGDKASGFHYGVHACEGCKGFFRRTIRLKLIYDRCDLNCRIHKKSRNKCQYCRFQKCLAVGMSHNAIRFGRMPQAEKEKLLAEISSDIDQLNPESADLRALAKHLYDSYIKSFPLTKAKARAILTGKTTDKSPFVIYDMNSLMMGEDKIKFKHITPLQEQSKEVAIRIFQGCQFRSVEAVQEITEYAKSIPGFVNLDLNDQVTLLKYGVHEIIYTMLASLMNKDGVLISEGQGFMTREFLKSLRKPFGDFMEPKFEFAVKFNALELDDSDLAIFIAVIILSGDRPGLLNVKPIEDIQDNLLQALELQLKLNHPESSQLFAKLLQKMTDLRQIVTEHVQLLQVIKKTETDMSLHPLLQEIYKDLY
Procedure, shortened: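 Split-YFP (IFP1/IFP2) PPARg/SRC-1 reporter, HEK293T, 37 °C, 5% CO2; 8 h compound; formaldehyde fix + Draq5; high-content imaging, N/C ratio, ≥350 cells/image, positive direction vs DMSO.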

[2] = target: Peroxisome proliferator-activated receptor gamma (Homo sapiens) (UniProt P37231); assay: OT_PPARg_PPARgSRC1_1440: Odyssey Thera (OT) 24-hour Protein-Complementation Assay for Peroxisome Proliferator-activated Receptor Gamma/ SRC-1 Co-activator (AID 2283388; active = hit-call score of the fitted dose curve at least 0.9, where 1 is the maximum;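 also: nuclear to cytoplasmic ratio of reconstituted Venus YFP fluorescence in fixed imaged cells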)
Procedure, shortened: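 Protein-fragment complementation between PPARg and coactivator SRC-1 was measured by fluorescence imaging in transiently transfected HEK293T cells after 24 h treatment. Signal was quantified as N/C ratio in the 488 nm channel, with DMSO as negative control.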

[3] = read-out: Tumor necrosis factor receptor superfamily member 6 (Homo sapiens) (UniProt P25445); assay: LTEA_HepaRG_FAS: Life Technologies and Expression Analysis (LTEA) Assay for Fas cell surface death receptor (FAS) using HepaRG (AID 2283447); conditions: mRNA level, 48 h; actives raise or lower the signal
Procedure, shortened: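 FAS transcript level was measured by TaqMan qRT-PCR against three housekeeping genes after 48 h chemical exposure. Cells were HepaRG, 0.5% DMSO vehicle, with a top concentration of 100 uM and half-log dilutions over eight points, in duplicate.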

[4] = read-out: Fatty acid synthase (Homo sapiens) (UniProt P49327); assay: LTEA_HepaRG_FASN: Life Technologies and Expression Analysis (LTEA) Assay for Fatty Acid Synthase (FASN) using HepaRG (AID 2283448); conditions: mRNA level, 48 h; actives raise or lower the signal;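 as to AC50: differentiated human HepaRG liver cells in serum-free induction medium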
Procedure, shortened: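 Transcript-level assay: HepaRG liver cells are treated for 48 h across an eight-point range topping at 100 uM, and FASN mRNA, normalized to three housekeeping genes, is compared with DMSO controls in both directions.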

[5] = read-out: Cyclin D2 (CCND2), CCND2 (gene 894); assay: LTEA_HepaRG_CCND2: Life Technologies and Expression Analysis (LTEA) Assay for Cyclin D2 (CCND2) using HepaRG (AID 2283449); conditions: mRNA level, 48 h; actives raise or lower the signal
Procedure, shortened: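 Read-out is CCND2 mRNA level measured by qRT-PCR in human HepaRG liver cells and normalised to three housekeeping genes. Chemicals were applied for 48 h at up to 100 uM, with gain or loss fitted relative to 0.5% DMSO.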

[6] = read-out: Cyclin Dependent Kinase Inhibitor 1A (CDKN1A), CDKN1A (gene 1026); assay: LTEA_HepaRG_CDKN1A: Life Technologies and Expression Analysis (LTEA) Assay for Cyclin Dependent Kinase Inhibitor 1A (CDKN1A) using HepaRG (AID 2283450); conditions: mRNA level, 48 h; actives raise or lower the signal
Procedure, shortened: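 Read-out is CDKN1A mRNA by TaqMan qRT-PCR, normalized to three housekeeping genes and fitted in both directions against the DMSO baseline. Human HepaRG cells were treated 48 h with test chemicals up to 100 uM in half-log steps, 0.5% DMSO.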

[7] = read-out: Cyclin D1 (CCND1), CCND1 (gene 595); assay: LTEA_HepaRG_CCND1: Life Technologies and Expression Analysis (LTEA) Assay for Cyclin D1 (CCND1) using HepaRG (AID 2283451); conditions: mRNA level, 48 h; actives raise or lower the signal;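 as to AC50: differentiated human HepaRG liver cells in serum-free induction medium; TaqMan qRT-PCR transcript level normalised to ACTB GAPDH and POLR2A housekeeping genes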
Procedure, shortened: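 HepaRG plated 48 h, medium switched to serum-free induction medium, chemicals added in duplicate (top 100 uM, half-log steps, 0.5% DMSO) for 48 h, cells lysed, RNA measured by TaqMan qRT-PCR.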

[8] = read-out: catalase (CAT), CAT (gene 847); assay: LTEA_HepaRG_CAT: Life Technologies and Expression Analysis (LTEA) Assay for catalase (CAT) using HepaRG (AID 2283452); conditions: mRNA level, 48 h; actives raise or lower the signal;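 as to AC50: TaqMan qRT-PCR signal normalized to ACTB GAPDH and POLR2A housekeeping genes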
Procedure, shortened: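 Expression of CAT was quantified by TaqMan qRT-PCR with ACTB/GAPDH/POLR2A normalization after 48 h chemical exposure of HepaRG. Eight-point half-log series, top 100 uM, in 0.5% DMSO; gain or loss fitted against vehicle.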

[9] = target: Retinoic acid receptor RXR-alpha (Homo sapiens) (UniProt P19793); assay: OT_NURR1_NURR1RXRa_1440: Odyssey Thera (OT) 24-hour HEK293T Protein Complementation Assay for Nurr1/retinoid X receptor (RXR) (AID 2283386; active = hit-call score of the fitted dose curve at least 0.9, where 1 is the maximum)
Chain of Retinoic acid receptor RXR-alpha (Homo sapiens) (P19793 whole entry, looked up): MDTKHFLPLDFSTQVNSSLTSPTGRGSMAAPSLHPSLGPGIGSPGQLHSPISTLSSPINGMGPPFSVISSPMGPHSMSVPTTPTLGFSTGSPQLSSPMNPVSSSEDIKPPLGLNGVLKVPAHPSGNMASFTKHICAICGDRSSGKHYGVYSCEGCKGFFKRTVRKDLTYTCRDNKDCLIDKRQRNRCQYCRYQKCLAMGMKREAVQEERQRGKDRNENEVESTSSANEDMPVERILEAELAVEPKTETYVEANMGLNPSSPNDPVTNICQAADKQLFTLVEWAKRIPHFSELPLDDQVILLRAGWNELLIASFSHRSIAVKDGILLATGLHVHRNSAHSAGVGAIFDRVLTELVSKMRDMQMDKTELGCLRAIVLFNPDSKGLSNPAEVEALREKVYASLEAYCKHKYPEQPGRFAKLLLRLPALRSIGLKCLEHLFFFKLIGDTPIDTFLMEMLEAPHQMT
Procedure, shortened: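 Measured as fluorescence from a reconstituted split reporter, this 24 h HEK293T complementation assay scores compound-induced gain of Nurr1/RXRα association relative to DMSO.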

[10] = CEETOX_H295R_11DCORT: CeeTox H295R High-throughput Steroidogenesis Assay for 11-Deoxycortisol (11DCORT) (AID 2283432); conditions: actives raise or lower the signal
Procedure, shortened: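 Steroidogenesis in human H295R cells: 48 h chemical exposure after forskolin priming, 11-deoxycortisol measured by LC-MS/MS.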

[11] = CEETOX_H295R_OHPREG: CeeTox H295R High-throughput Steroidogenesis Assay for OH-Pregnenolone (OHPREG) (AID 2283434); conditions: actives raise or lower the signal
Procedure, shortened: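 Hormone levels in spent medium were measured by tandem mass spectrometry following liquid-liquid extraction. Cells (H295R) had been forskolin-stimulated (10 uM, 48 h) before a 48 h chemical exposure at 0.1% DMSO, with activity fitted in both directions against DMSO.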

[12] = CEETOX_H295R_OHPROG: CeeTox H295R High-throughput Steroidogenesis Assay for OH-Progesterone (OHPROG) (AID 2283435); conditions: actives raise or lower the signal
Procedure, shortened: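 Secreted 17alpha-hydroxyprogesterone is read by tandem MS from media of forskolin-primed H295R cells dosed with chemical for 48 h. Activity is fitted in both directions against DMSO baseline; cytotoxic concentrations are re-tested diluted.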

[13] = CEETOX_H295R_ANDR: CeeTox H295R High-throughput Steroidogenesis Assay for Androstenedione (ANDR) (AID 2283436); conditions: actives raise or lower the signal;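 also: human H295R adrenal cells exposed for 48 h with androstenedione measured in medium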
Procedure, shortened: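 Read-out is androstenedione secreted into medium, measured by tandem mass spectrometry after liquid-liquid extraction. Cells were H295R, dosed for 48 h per modified OECD 456; activity fitted in both directions relative to DMSO.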

[14] = CEETOX_H295R_CORTIC: CeeTox H295R High-throughput Steroidogenesis Assay for Corticosterone (CORTIC) (AID 2283437); conditions: actives raise or lower the signal;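 also: human H295R adrenal cells prestimulated with forskolin before chemical exposure; corticosterone secreted into medium quantified by mass spectrometry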
Procedure, shortened: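 Corticosterone secreted into medium is measured by reverse-phase HPLC with tandem MS following liquid-liquid extraction. Cells are forskolin-stimulated (10 uM, 48 h) before 48 h test exposure; activity fitted in both directions against DMSO.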

[15] = CEETOX_H295R_CORTISOL: CeeTox H295R High-throughput Steroidogenesis Assay for Cortisol (AID 2283438); conditions: actives raise or lower the signal;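 also: cortisol secreted into medium quantified by LC-MS/MS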
Procedure, shortened: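 Human adrenocortical H295R cells (passage ≤10) received test chemicals for 48 h after forskolin priming. Secreted cortisol was measured by LC-MS/MS.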

[16] = CEETOX_H295R_DOC: CeeTox H295R High-throughput Steroidogenesis Assay for DOC (AID 2283439); conditions: actives raise or lower the signal
Procedure, shortened: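 Secreted DOC was quantified from H295R media by HPLC-MS/MS after 48 h chemical exposure following 48 h forskolin (10 uM) prestimulation. Values were fitted in both directions relative to DMSO, the negative control and baseline.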

[17] = CEETOX_H295R_PROG: CeeTox H295R High-throughput Steroidogenesis Assay for Progesterone (PROG) (AID 2283442); conditions: actives raise or lower the signal
Procedure, shortened: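 Steps: seed H295R cells and let them adhere overnight; prime 48 h with 10 uM forskolin; dose with compound in DMSO at 0.1% final for 48 h; extract medium steroids with MTBE; measure progesterone by LC-MS/MS. MTT viability was run in the same wells.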

Measured: AC50

Chain of Fatty acid synthase (Homo sapiens) (P49327 whole entry, looked up): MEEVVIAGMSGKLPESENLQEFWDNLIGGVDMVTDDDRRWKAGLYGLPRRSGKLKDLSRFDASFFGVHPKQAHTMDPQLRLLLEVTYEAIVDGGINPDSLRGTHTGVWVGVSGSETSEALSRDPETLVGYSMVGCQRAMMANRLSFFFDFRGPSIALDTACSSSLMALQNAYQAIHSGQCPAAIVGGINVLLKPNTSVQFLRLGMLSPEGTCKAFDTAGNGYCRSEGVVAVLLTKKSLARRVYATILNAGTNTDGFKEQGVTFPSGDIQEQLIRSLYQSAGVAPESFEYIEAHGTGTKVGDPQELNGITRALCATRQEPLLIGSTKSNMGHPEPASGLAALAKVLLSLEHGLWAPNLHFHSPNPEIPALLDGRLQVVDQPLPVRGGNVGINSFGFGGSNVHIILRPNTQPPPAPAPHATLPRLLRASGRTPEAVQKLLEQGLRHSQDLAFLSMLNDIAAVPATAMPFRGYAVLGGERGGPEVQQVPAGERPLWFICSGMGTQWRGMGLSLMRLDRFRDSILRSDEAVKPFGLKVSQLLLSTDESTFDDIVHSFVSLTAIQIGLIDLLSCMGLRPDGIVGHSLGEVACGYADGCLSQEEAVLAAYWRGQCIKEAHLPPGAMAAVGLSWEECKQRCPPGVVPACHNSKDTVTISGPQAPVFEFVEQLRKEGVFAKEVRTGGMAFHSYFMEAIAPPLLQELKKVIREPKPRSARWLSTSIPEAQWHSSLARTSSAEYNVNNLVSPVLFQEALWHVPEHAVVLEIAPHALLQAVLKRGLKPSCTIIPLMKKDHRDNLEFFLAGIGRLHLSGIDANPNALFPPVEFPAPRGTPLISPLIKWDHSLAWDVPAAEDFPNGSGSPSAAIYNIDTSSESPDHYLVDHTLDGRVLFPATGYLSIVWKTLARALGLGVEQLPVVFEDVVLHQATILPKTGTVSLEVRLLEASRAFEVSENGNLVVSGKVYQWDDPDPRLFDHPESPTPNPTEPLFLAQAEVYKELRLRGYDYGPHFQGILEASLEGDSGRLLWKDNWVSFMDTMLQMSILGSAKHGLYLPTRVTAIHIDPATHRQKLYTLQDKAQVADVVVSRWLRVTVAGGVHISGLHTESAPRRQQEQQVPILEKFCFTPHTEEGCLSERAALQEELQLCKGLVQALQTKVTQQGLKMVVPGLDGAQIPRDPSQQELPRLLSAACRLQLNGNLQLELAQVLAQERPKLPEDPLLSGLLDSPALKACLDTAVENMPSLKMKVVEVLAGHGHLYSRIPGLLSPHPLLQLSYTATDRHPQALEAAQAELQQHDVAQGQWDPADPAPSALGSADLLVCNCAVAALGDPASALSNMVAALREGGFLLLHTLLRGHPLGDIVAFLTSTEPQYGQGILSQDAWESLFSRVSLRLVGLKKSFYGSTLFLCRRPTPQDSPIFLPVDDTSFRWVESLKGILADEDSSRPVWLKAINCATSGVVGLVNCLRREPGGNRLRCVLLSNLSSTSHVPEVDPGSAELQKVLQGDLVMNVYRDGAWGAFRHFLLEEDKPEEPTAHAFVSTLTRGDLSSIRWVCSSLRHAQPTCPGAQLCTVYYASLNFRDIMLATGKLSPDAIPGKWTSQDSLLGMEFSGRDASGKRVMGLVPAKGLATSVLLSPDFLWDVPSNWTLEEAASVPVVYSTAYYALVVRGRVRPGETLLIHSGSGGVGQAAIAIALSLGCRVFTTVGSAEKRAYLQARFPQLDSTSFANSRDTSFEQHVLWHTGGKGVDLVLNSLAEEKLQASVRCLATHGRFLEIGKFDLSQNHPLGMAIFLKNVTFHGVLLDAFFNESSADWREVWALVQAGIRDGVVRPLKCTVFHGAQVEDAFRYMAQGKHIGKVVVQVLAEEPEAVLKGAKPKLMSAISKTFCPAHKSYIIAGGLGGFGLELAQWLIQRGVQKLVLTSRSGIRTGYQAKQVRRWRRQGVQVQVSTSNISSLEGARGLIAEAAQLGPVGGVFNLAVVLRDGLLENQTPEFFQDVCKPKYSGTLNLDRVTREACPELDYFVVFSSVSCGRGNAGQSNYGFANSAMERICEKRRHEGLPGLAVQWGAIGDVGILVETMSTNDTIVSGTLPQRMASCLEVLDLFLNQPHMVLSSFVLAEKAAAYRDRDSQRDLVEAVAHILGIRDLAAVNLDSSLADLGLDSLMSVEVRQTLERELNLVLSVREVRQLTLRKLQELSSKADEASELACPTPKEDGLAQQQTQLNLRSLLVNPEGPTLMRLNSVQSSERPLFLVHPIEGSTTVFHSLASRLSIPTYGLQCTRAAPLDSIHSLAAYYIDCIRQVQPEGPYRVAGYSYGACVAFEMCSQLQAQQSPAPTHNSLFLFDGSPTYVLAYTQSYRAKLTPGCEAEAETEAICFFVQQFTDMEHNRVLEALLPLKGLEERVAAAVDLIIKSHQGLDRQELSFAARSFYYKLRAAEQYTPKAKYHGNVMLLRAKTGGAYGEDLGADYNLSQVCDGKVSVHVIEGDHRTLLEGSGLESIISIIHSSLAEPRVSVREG

COC(=O)C(C)Oc1ccc(Oc2ccc(Cl)cc2Cl)cc1 (centres undefined)
inactive: [1] | [2] | [3] | [4] | [5] | [6] | [7] | [8]

CCCN(CCC)c1c([N+](=O)[O-])cc(S(N)(=O)=O)cc1[N+](=O)[O-]
inactive: [1] | [2] | [4] | [5] | [6] | [7]
active: [4] 94.6 µM and 74.2 µM | [6] 96.1 µM | [7] 91.3 µM and 79.8 µM | [8] 93.6 µM and 50 µM and 77.6 µM

Fc1ccc(Oc2ccnc3cc(Cl)cc(Cl)c23)cc1
inactive: [1] | [2] | [3] | [4] | [5] | [6] | [7] | [8]
active: [9] 70.8 µM and 65.4 µM

OC(c1ccc(Cl)cc1)(c1cncnc1)c1ccccc1Cl (centres undefined)
inactive: [9] | [1] | [2] | [5]
active: [3] 81 µM | [4] 87.3 µM | [6] 70.5 µM | [7] 50 µM | [8] 87.6 µM

COC(=O)N(OC)c1ccccc1COc1ccn(-c2ccc(Cl)cc2)n1
active: [3] 78.3 µM | [6] 79 µM | [8] 68.4 µM
inactive: [9] | [1] | [2] | [4] | [7]

O=C(O)c1nc(Cl)ccc1Cl
inactive: [9] | [2] | [3] | [4] | [5] | [6] | [7] | [8]

CCCC1COC(Cn2cncn2)(c2ccc(Cl)cc2Cl)O1 (centres undefined)
active: [14] 0.357 µM | [15] 0.323 µM | [3] 72 µM | [4] 83.3 µM | [6] 33.2 µM | [7] 90.2 µM | [8] 37.2 µM
not listed: [5] | [9]
inactive: all other assays above

O=C(O)COc1nc(Cl)c(Cl)cc1Cl
inactive: [9] | [1] | [2] | [3] | [4] | [5] | [6] | [7] | [8]

COc1ccc(C(c2ccc(OC)cc2)C(Cl)(Cl)Cl)cc1
active: [4] 80.5 µM | [8] 89.1 µM
inactive: [9] | [1] | [2] | [3] | [6] | [7]
